Among the data in ChEMBL document CHEMBL1961873, “Compounds: GSK PKIS; Assays: Nanosyn kinase panel” (2012) are inhibition values, retold here.

Assay [1] addresses T1, Tyrosine-protein kinase receptor TYRO3 (Homo sapiens) (UniProt Q06418).
T1 sequence (whole entry): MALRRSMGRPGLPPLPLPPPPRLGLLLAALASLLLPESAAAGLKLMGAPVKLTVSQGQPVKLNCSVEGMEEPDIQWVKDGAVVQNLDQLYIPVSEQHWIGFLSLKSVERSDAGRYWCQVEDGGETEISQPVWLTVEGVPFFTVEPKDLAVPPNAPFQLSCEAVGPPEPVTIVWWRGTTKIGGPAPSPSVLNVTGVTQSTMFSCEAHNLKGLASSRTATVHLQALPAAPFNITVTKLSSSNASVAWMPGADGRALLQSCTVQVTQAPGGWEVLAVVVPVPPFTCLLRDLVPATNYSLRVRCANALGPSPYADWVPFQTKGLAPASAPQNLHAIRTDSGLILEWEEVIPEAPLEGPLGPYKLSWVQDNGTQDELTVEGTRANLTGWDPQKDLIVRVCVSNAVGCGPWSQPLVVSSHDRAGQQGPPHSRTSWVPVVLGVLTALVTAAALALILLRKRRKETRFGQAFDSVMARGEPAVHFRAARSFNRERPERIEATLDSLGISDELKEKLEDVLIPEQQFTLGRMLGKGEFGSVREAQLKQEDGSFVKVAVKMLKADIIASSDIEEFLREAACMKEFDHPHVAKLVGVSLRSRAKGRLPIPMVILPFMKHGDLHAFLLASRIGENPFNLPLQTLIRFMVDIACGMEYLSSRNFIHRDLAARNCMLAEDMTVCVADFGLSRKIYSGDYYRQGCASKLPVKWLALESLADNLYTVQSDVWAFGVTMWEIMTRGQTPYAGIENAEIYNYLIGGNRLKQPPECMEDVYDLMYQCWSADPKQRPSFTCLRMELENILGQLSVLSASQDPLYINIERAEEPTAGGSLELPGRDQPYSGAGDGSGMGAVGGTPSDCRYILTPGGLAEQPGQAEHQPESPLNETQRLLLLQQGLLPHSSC
The note with it: at 1 µM.

For assay [2], the target named is Tyrosine-protein kinase Yes (Homo sapiens) (UniProt P07947). To be noted: at 0.1 µM.
Assay [3] has the same target. To be noted: at 1 µM.
Assay [4] addresses T2, Tyrosine-protein kinase ZAP-70 (Homo sapiens) (UniProt P43403).
T2 sequence (whole entry): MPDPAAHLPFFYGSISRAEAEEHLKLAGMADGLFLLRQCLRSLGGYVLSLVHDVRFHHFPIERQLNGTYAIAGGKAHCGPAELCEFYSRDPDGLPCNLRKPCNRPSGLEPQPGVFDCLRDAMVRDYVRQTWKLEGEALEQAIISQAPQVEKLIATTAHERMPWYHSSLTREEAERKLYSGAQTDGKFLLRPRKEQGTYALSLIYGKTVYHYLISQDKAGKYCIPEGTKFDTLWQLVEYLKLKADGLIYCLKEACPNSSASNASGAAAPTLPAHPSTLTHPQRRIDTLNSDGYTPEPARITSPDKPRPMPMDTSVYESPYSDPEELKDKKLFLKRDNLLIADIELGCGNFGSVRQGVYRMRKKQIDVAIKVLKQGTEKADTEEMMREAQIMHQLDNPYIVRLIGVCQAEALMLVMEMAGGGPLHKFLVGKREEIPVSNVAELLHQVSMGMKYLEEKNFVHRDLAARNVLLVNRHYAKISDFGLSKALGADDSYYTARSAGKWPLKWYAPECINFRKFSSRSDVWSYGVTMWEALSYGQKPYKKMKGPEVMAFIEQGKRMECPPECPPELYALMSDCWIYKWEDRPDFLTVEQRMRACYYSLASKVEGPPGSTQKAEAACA
The note with it: at 0.1 µM.

Assay [5] addresses T2, Tyrosine-protein kinase ZAP-70 (Homo sapiens). The note with it: at 1 µM.
Assay [6] addresses Serine/threonine-protein kinase B-raf (Homo sapiens) (UniProt P15056). To be noted: at 0.1 µM.
The target is the same in assay [7]. The note with it: at 1 µM.
Assay [8] relates to Serine/threonine-protein kinase B-raf (Homo sapiens), P15056 [V600E]. The note with it: at 0.1 µM.
For assay [9] the test system is unchanged. To be noted: at 1 µM.
Assay [10] addresses RAF proto-oncogene serine/threonine-protein kinase (Homo sapiens) (UniProt P04049). The note with it: at 0.1 µM.
Assay [11] shares this target. To be noted: at 1 µM.
Assay [12] concerns the target T3, Interleukin-1 receptor-associated kinase 4 (Homo sapiens) (UniProt Q9NWZ3).
T3 sequence (whole entry): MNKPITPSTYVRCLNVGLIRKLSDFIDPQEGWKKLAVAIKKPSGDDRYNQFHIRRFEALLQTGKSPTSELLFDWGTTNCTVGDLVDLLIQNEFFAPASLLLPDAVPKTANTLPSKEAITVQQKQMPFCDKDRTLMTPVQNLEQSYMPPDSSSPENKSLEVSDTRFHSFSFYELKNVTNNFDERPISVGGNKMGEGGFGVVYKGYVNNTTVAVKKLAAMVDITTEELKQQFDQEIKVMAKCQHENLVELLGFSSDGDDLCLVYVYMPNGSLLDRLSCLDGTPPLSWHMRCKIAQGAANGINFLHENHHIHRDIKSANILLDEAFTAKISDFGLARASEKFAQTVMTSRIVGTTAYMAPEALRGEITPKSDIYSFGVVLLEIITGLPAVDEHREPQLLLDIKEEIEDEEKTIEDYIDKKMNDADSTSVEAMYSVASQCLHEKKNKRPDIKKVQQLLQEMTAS
The note with it: at 0.1 µM.

The target of assay [13] is T3, Interleukin-1 receptor-associated kinase 4 (Homo sapiens). To be noted: at 1 µM.
Assay [14] concerns the target Leucine-rich repeat serine/threonine-protein kinase 2 (Homo sapiens) (UniProt Q5S007). To be noted: at 0.1 µM.
Assay [15] has the same target. The note with it: at 1 µM.
Assay [16] concerns Leucine-rich repeat serine/threonine-protein kinase 2 (Homo sapiens), Q5S007 [G2019S]. To be noted: at 0.1 µM.
Assay [17] has the same test system. To be noted: at 1 µM.

“And” between values parts separate entries of the source, which are not always exact repeats. Equal values may be shown once.

Chain of Leucine-rich repeat serine/threonine-protein kinase 2 (Homo sapiens) (Q5S007 whole entry): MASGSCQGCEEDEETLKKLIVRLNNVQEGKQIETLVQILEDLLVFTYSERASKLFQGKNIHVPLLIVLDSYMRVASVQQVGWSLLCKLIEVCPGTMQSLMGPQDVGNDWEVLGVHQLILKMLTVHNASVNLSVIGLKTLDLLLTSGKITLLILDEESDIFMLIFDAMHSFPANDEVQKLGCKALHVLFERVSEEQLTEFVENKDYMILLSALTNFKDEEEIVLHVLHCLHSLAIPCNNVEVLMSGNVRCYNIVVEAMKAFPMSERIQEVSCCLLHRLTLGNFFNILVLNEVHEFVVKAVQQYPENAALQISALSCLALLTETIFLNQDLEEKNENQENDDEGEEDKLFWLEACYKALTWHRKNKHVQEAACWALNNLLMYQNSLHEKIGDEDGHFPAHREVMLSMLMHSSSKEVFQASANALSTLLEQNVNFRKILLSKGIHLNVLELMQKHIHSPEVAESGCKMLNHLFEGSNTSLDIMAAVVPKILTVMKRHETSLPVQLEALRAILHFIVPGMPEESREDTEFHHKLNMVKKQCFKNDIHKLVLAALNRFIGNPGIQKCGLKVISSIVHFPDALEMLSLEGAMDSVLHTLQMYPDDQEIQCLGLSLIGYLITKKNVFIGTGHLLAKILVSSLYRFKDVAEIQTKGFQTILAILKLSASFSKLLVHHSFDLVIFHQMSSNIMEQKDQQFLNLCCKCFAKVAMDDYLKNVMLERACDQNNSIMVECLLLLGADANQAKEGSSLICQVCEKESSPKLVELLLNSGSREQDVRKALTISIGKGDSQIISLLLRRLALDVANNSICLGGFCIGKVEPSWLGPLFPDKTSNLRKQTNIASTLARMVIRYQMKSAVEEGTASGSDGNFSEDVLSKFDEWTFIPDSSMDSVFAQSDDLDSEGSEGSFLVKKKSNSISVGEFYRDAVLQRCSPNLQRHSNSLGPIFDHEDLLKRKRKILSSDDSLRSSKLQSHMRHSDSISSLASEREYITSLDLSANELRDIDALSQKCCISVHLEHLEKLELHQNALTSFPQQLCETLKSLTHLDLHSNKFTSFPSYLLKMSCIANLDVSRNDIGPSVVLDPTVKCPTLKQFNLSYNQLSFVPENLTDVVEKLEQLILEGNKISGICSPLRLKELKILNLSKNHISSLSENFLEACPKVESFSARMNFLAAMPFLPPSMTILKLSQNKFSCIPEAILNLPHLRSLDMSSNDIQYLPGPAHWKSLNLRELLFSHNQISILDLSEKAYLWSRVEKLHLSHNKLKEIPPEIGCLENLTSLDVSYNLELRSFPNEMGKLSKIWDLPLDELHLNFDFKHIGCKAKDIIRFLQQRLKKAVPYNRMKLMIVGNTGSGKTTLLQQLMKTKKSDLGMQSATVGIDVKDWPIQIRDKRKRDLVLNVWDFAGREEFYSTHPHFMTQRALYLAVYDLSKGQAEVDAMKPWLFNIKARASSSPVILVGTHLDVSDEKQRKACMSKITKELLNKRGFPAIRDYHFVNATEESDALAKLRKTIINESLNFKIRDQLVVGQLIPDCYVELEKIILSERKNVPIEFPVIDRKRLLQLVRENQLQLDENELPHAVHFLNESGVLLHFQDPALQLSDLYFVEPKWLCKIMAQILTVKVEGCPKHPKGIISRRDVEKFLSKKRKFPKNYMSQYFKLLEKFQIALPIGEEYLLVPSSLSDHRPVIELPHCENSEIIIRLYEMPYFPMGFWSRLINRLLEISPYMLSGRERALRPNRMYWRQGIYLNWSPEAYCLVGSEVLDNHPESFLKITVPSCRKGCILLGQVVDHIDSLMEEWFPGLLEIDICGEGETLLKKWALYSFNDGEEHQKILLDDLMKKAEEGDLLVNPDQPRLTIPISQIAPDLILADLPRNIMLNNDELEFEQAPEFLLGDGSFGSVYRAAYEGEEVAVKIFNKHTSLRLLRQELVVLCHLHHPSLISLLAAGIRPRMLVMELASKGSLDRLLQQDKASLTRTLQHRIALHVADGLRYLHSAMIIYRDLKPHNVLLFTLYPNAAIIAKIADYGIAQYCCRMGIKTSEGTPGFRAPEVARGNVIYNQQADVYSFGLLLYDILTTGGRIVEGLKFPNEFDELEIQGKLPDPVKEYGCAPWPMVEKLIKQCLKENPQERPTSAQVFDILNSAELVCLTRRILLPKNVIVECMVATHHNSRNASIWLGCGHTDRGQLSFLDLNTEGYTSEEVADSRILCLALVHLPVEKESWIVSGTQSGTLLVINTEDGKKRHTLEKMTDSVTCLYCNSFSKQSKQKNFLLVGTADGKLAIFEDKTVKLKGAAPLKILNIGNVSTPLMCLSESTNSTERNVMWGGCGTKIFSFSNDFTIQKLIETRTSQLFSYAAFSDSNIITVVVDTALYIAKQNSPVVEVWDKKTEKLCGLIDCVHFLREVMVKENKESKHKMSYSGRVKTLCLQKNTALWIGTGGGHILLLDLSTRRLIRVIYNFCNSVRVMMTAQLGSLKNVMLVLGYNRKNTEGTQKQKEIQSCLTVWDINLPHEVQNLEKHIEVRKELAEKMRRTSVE
Chain of RAF proto-oncogene serine/threonine-protein kinase (Homo sapiens) (P04049 whole entry): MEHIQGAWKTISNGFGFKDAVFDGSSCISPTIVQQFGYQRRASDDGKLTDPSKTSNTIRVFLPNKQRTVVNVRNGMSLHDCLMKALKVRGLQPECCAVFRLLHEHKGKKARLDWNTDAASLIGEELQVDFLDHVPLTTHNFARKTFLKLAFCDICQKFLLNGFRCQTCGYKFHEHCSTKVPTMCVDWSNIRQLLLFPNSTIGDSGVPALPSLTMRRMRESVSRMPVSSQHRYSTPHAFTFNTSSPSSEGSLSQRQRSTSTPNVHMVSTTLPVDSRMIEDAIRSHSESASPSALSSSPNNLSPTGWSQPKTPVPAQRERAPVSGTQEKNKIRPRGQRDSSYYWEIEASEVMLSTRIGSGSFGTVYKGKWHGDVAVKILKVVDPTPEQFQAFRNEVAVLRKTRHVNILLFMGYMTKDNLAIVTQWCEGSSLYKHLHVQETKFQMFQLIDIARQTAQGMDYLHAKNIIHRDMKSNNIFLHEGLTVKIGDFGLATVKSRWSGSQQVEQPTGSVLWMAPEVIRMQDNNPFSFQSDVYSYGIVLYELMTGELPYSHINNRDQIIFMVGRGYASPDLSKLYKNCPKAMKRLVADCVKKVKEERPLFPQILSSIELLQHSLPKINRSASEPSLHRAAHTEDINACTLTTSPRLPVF
Chain of Serine/threonine-protein kinase B-raf (Homo sapiens) (P15056 whole entry): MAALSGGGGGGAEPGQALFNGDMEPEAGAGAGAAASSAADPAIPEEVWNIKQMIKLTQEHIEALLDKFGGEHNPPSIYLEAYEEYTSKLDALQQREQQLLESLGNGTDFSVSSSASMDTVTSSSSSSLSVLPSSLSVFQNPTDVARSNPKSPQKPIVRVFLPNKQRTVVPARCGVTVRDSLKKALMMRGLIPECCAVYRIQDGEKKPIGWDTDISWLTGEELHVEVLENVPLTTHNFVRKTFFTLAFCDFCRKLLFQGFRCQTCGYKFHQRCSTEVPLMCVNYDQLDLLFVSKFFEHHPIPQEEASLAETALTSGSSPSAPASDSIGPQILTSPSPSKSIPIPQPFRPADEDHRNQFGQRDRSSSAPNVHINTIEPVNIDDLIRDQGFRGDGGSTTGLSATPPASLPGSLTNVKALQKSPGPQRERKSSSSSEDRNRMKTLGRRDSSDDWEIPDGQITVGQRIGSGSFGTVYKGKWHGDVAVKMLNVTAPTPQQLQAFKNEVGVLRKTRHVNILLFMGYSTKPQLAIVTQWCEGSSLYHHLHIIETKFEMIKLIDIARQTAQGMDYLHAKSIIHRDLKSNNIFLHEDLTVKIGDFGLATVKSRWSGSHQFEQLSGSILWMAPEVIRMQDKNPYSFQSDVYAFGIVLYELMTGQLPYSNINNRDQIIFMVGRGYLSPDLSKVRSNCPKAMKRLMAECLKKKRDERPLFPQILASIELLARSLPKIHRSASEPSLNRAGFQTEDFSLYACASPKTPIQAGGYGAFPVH
Chain of Serine/threonine-protein kinase B-raf (Homo sapiens), P15056 [V600E] (P15056 whole entry V600E): as the sequence (P15056 whole entry) above, with V600E counted along it
Chain of Leucine-rich repeat serine/threonine-protein kinase 2 (Homo sapiens), Q5S007 [G2019S] (Q5S007 whole entry G2019S): as the sequence (Q5S007 whole entry) above, with G2019S counted along it
Chain of Tyrosine-protein kinase Yes (Homo sapiens) (P07947 2-543 limits assumed): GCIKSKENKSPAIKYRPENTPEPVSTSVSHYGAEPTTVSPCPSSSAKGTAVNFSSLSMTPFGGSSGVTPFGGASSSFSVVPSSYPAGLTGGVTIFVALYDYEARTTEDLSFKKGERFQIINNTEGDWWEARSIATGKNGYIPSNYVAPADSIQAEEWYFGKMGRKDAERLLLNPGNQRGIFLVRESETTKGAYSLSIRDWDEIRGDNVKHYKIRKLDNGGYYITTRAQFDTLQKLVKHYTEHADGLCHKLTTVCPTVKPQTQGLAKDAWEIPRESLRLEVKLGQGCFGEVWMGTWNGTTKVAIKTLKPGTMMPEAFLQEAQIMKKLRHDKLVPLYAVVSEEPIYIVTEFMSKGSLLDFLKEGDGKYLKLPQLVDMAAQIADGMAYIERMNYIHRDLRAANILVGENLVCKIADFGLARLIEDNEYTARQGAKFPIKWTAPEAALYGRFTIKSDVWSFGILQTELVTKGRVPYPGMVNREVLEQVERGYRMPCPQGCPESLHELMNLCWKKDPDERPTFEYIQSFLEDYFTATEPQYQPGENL

As usually defined, the inhibition is the drop in the measured response relative to a control, in per cent. `Nc1ncnc2occ(-c3ccc(NC(=O)Nc4cc(C(F)(F)F)ccc4F)cc3)c12`: the inhibition in assay [1] is 35.9% and 19%; in assay [2], 6.63% and 1.99%; in [3], 32.5% and 23.6%; in assay [4], 1.41% and -6.7%; in assay [5], 3.15% and -0.06%; in [6] it was 2.87% and -2.08%. Also, the inhibition in assay [7] was 7.26% and 0.64%; in assay [8], 2.85% and -0.81%; in [9], 11.3% and 5.32%; in [10], -9.78% and -3.09%; in assay [11], -6.08% and -5.86%; in assay [12], -1.81% and -1.2%. Also, the inhibition in assay [13] is 1.77% and -0.37%; in [14], 13.6% and 6.55%; in assay [15], 18.1% and 19.4%; in assay [16], 8.38% and 6.37%; in assay [17] it was 35.4% and 28.6%.
`CNC(=O)c1sc(-n2cnc3cc(OC)c(OC)cc32)cc1OCc1ccccc1C(F)(F)F`: the inhibition in assay [1] is 3.54%; in [2] it was 3.33%; in assay [3], 6.76%; in [4] it was -0.03%; in [5], -1.04%; in assay [6] it was 6.42%. For the same compound, the inhibition in [7] worked out at 6.14%; in assay [8], 4.01%; in [9], 4.66%; in assay [10], 1.81%; in [11], 0.72%; in assay [12], 2.12%. Moreover, the inhibition was determined as 1.97% in assay [13]; 2.86% in [14]; 9.7% in assay [15]; 3.5% in assay [16]; 7.21% in assay [17].
With `COC(=O)Nc1nc2cc(Oc3ccc(NC(=O)Nc4ccccc4)cc3)ccc2[nH]1`, the inhibition in assay [1] is 4.81%; in assay [2], 0.64%; in assay [3] it was 4.69%; in assay [4] it was 0.7%; in assay [5], 1.28%; in [6], 4.74%. Moreover, the inhibition in assay [7] was 4.26%; in assay [8] it was 5.49%; in assay [9] it was 5%; in [10] it was -5.27%; in assay [11], 17.3%; in [12], 2.38%. Further, the inhibition was found to be 0.86% in [13]; 3.5% in assay [14]; 6.86% in assay [15]; 3.61% in assay [16]; 4.1% in [17].
With `COc1cc(Nc2ncc(-c3ccccc3)o2)cc(OC)c1`, the inhibition in assay [1] stood at 8.91%; in assay [2], 5.8%; in assay [3], 39.5%; in [4], 2.8%; in assay [5], 1.02%; in [6], 7.08%. The inhibition in assay [7] is 6.68%; in [8] it was 5.31%; in assay [9] it was 3.47%; in [10], 0.47%; in assay [11] it was -1.38%; in [12], 2.03%. Moreover, the inhibition was 2.83% in assay [13]; 0.94% in assay [14]; 6.82% in assay [15]; 2.33% in assay [16]; 12.5% in assay [17].
In the case of `COc1ccc(-c2nn3ncccc3c2-c2ccnc(Nc3ccc(F)c(F)c3)n2)cc1`, the inhibition worked out at 6.24% in [1]; 39.5% in assay [2]; 85.2% in assay [3]; 2.54% in assay [4]; 1.2% in assay [5]; 5.72% in assay [6]. Further, the inhibition is 5.29% in assay [7]; 4.54% in assay [8]; 3.83% in assay [9]; 0.22% in assay [10]; -4.25% in assay [11]; -0.54% in assay [12]. Besides, the inhibition in [13] turned out to be 1.76%; in assay [14], 5.52%; in assay [15] it was 9.6%; in assay [16], 6.22%; in assay [17], 7.92%.
On to `FC(F)(F)CNc1nccc(-c2cnn3ncccc23)n1`, for which the inhibition amounted to 2.17% in assay [1]; 1.28% in [2]; 1.55% in [3]; 0.71% in assay [4]; 1.8% in [5]; 4.03% in [6]. For the same compound, the inhibition in assay [7] is 3.85%; in assay [8], 3.08%; in [9], 2.52%; in [10], -1.22%; in assay [11], -1%; in assay [12], 0.77%. Besides, the inhibition in assay [13] is 1.21%; in assay [14], 3.07%; in [15] it was 8.2%; in assay [16], 5.03%; in [17], 9.11%.
As for `COc1ccc(Nc2ncc(-c3ccccc3)o2)cc1OC`, the inhibition in assay [1] is 4.23%; in [2] it was 7%; in assay [3], 35.7%; in assay [4] it was 1.28%; in assay [5], 1.27%; in assay [6], -1.46%. Moreover, the inhibition in assay [7] was 1.35%; in [8], 0.52%; in assay [9], 2.34%; in assay [10], -0.64%; in [11] it was 3.96%; in assay [12] it was 2.27%. Also, the inhibition in assay [13] was determined as 2.28%; in assay [14], 1.05%; in assay [15] it was 13.2%; in [16] it was 3.5%; in assay [17] it was 22.9%.
